According to PubChem BioAssay (Tox21):
Records with an inconclusive call do not appear. Unmarked numbers belong to inactive results. Activity calls are given as the source filed them. Unless noted, the call rests on the fitted dose curve; in most records, active means well fitted cell-killing curve with a large enough effect in the repeat runs; inconclusive means weak or mixed curves, or effect the other way; inactive means no such curve, though single readings can be large or run the other way.

target: Peroxisome proliferator-activated receptor delta (Homo sapiens) (UniProt Q03181); experiment: qHTS assay to identify small molecule antagonists of the peroxisome proliferator-activated receptor delta (PPARd) signaling pathway (AID 743215; active means well fitted inhibition curve with a large enough effect in the signal ratio in the repeat runs, not every such curve was filed as active; the % refers to the signal ratio;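 further: cells stimulated with agonist L165041 at 300 nM final during compound exposure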); settings: HEK293H PPARd-UAS-bla, beta-lactamase FRET ratio, antagonist, 17 h; series mostly up to 62 µM; ratio activity, negative = inhibition: at the top concentration
Sequence (Q03181 whole entry, looked up): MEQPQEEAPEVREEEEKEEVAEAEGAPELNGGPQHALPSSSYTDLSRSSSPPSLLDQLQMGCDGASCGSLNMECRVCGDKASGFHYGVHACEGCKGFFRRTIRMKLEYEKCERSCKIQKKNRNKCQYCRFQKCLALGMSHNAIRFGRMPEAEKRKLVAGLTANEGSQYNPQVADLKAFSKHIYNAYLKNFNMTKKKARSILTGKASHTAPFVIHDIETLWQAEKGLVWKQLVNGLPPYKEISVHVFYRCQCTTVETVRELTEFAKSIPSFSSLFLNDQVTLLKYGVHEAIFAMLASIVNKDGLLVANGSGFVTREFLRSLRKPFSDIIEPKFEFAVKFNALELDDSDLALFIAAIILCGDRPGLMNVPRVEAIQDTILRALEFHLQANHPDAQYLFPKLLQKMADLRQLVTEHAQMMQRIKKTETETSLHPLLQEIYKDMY
Method in brief: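 With L165041 present at 300 nM final, compounds were incubated 17 h at 37 C on PPARd UAS-bla HEK293H cells. A FRET-based beta-lactamase substrate was then applied for 2 h at room temperature and fluorescence intensity recorded.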
On the % scale 0 is the no-effect control and ±100 the full control effect.

Row | Structure (SMILES) | ratio activity, negative = inhibition
1 | C1COCO1 | 15.7%
2 | NC(=O)Cn1c(=O)cc(CCN2CCN(c3nccc4sccc34)CC2)c2ccc(F)cc21 | -0.926%
3 | CC(=O)Nc1ccccc1C | 11.6% [at 80.4 µM]
4 | O=C(CCCN1CCC(O)(c2ccc(Br)cc2)CC1)c1ccc(F)cc1 | 11.7%
5 | CCOC(=N)CC(=O)OCC | 9.34%
6 | O=C(CCCCCCCCC#CI)Oc1ccccc1 | 4.32%
7 | CN(C(=O)C(Cl)Cl)c1ccc(OC(=O)c2ccco2)cc1 | 1.1%
8 | CC1CN(c2cc3c(cc2F)c(=O)c(C(=O)O)cn3-c2ccc(F)cc2F)CCN1 (stereo not drawn) | 1.55% [at 6.26 µM]
9 | C[C@@H]1C[C@H]2[C@@H]3CCC4=CC(=O)C=C[C@]4(C)[C@@]3(F)[C@@H](O)C[C@]2(C)[C@@]1(O)C(=O)CO | 11.1% [at 80.4 µM]
10 | COC(=O)[C@@H]1CC2=CC(=O)CC[C@]2(C)[C@@]23O[C@@H]2C[C@@]2(C)[C@@H](CC[C@@]24CCC(=O)O4)[C@H]13 | -0.225%
11 | CC1CC(O)CC(C)(C)C1 (stereo not drawn) | -0.464%
12 | CCOC(=O)/C=C/C(=O)O | 1.56%
13 | CO/N=C1\CN(c2nc3c(cc2F)c(=O)c(C(=O)O)cn3C2CC2)CC1CN (stereo not drawn) | 11.8%
14 | CC(CCO)CCc1ccccc1 (stereo not drawn) | 5.5%
15 | CCC(C)(C)C1CCC(O)CC1 (stereo not drawn) | 3.75%
16 | Cc1ccccc1N1C(=O)c2cc(S(N)(=O)=O)c(Cl)cc2NC1C (stereo not drawn) | 2.99%
17 | CCCCCC=CCC=CCCCCCCCC(=O)OCC | -27.7%
18 | C[N+](C)(C)CCOC(N)=O | 2.05%
19 | CCCCC(=O)O[C@]1(C(=O)CO)CC[C@H]2[C@@H]3CCC4=CC(=O)CC[C@]4(C)[C@H]3[C@@H](O)C[C@@]21C | 21.1%
20 | C=CCNc1nc(NCC=C)nc(N2CCN(C(c3ccc(F)cc3)c3ccc(F)cc3)CC2)n1 | -4.09%

target: Bile acid receptor (Homo sapiens) (UniProt Q96RI1); experiment: qHTS assay to identify small molecule antagonists of the farnesoid-X-receptor (FXR) signaling pathway (AID 743217; active means well fitted inhibition curve with a large enough effect in the signal ratio in the repeat runs, not every such curve was filed as active; the % refers to the signal ratio; further: potency means the concentration at half of the fitted maximal effect); settings: HEK293T FXR-UAS-bla, beta-lactamase ratio, CDCA-stimulated, 16 h; series mostly up to 62.6 µM; activity change, negative = inhibition: at the top concentration
Sequence (Q96RI1 whole entry, looked up): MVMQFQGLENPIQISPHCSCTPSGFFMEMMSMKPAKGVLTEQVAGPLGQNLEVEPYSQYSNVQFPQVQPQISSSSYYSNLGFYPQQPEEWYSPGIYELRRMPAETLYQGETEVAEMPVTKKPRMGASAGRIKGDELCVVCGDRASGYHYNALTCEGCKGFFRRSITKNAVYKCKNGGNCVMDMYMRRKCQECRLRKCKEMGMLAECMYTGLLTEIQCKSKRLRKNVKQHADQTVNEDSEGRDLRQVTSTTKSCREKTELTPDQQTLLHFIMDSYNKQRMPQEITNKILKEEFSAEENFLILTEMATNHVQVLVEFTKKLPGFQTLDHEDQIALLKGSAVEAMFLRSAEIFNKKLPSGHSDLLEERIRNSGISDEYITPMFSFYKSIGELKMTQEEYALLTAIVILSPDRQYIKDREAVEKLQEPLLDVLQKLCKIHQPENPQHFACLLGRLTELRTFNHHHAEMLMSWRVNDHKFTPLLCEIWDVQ
Method in brief: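 In this cell-based antagonist screen, inhibition of CDCA-driven (50 uM final) UAS-beta-lactamase expression in HEK 293T cells was measured by FRET fluorescence following 16 h compound exposure at 37 °C.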

Row | Structure (SMILES) | activity change, negative = inhibition | Potency
21 | CCCCC(CC)C(=O)OCCOCCOCCOCCOC(=O)C(CC)CCCC (stereo not drawn) | -7.35% | 
22 | CCCCN(CCCC)CCCOC(=O)c1ccc(N)cc1 | -0.613% | 
23 | O=C(CCCCCCCCC#CI)Oc1ccccc1 | -4.54% | 
24 | CN(C(=O)C(Cl)Cl)c1ccc(OC(=O)c2ccco2)cc1 | 10.3% | 
25 | CCC(C(=O)OCCOCCN(CC)CC)c1ccccc1 (stereo not drawn) | -0.132% | 
26 | CC1CC(O)CC(C)(C)C1 (stereo not drawn) | -7% | 
27 | CO/N=C1\CN(c2nc3c(cc2F)c(=O)c(C(=O)O)cn3C2CC2)CC1CN (stereo not drawn) | 8.29% | 
28 | C=CC(=O)NCOCC(C)C | -4.57% | 
29 | O=C(O)c1c(O)c(-c2ccccc2)nc2ccccc12 |  | 16.8 µM (active)
30 | CC(CCO)CCc1ccccc1 (stereo not drawn) | 5.09% | 
31 | Cc1cc(O)c2c(O)c3c(O)cccc3cc2c1 | -10.8% | 
32 | Cc1ccccc1N1C(=O)c2cc(S(N)(=O)=O)c(Cl)cc2NC1C (stereo not drawn) | 0.095% | 
33 | C/C=C(\C)C(=O)OCCC(C)CCC=C(C)C (stereo not drawn) | -1.64% | 
34 | O=C(O)c1cccc(O)c1 | -3.11% [at 81.1 µM] | 
35 | CCOC(=O)c1ccccc1C | -15.9% | 
36 | CCCCCC=CCC=CCCCCCCCC(=O)OCC | -2.46% | 
37 | C[N+](C)(C)CCOC(N)=O | -4.03% | 
38 | CCCCC(=O)O[C@]1(C(=O)CO)CC[C@H]2[C@@H]3CCC4=CC(=O)CC[C@]4(C)[C@H]3[C@@H](O)C[C@@]21C | 2.12% | 
39 | C=CCNc1nc(NCC=C)nc(N2CCN(C(c3ccc(F)cc3)c3ccc(F)cc3)CC2)n1 | 7.58% | 

system: not listed separately; experiment: qHTS assay to identify small molecule agonists of the farnesoid-X-receptor (FXR) signaling pathway - cell viability counter screen (AID 743218); settings: FXR-bla HEK293T viability, CellTiter-Glo luminescence, 16 h; series mostly up to 62.6 µM; viability change, negative = cytotoxic: at the top concentration; further: nearly all actives have a fitted effect of over 45% in size; further: potency means the concentration at half of the fitted maximal effect
Method in brief: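 After 16 h at 37 C with test compounds, FXR-bla HEK 293T cells were given LiveBLAzer B/G substrate for 2 h at RT and then CellTiter-Glo; luminescence was taken after 30 min.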

Row | Structure (SMILES) | viability change, negative = cytotoxic | Potency
40 | C1COCO1 | 0.58% | 
41 | O=S1OCCO1 | -1.44% [at 81.1 µM] | 
42 | CNCCCC1c2ccccc2C=Cc2ccccc21 |  | 23.7 µM (active)
43 | NC(=O)Cn1c(=O)cc(CCN2CCN(c3nccc4sccc34)CC2)c2ccc(F)cc21 | -27.1% | 
44 | O=C(N/N=C/c1ccc([N+](=O)[O-])o1)c1ccc(O)cc1 | 0.527% | 
45 | CC(=O)Nc1ccccc1C | 19.3% [at 81.1 µM] | 
46 | CCOC(=N)CC(=O)OCC | -4.84% | 
47 | CN1CCN(CCCN2c3ccccc3Sc3ccc(S(=O)(=O)N(C)C)cc32)CC1 |  | 29.8 µM (active)
48 | CCCCN(CCCC)CCCOC(=O)c1ccc(N)cc1 | -21.2% | 
49 | O=C(CCCCCCCCC#CI)Oc1ccccc1 | 17% | 
50 | CN(C(=O)C(Cl)Cl)c1ccc(OC(=O)c2ccco2)cc1 | 0.67% | 
51 | CC1CN(c2cc3c(cc2F)c(=O)c(C(=O)O)cn3-c2ccc(F)cc2F)CCN1 (stereo not drawn) | 19.1% [at 5.95 µM] | 
52 | CCC(C(=O)OCCOCCN(CC)CC)c1ccccc1 (stereo not drawn) | 6.37% | 
53 | COC(=O)[C@@H]1CC2=CC(=O)CC[C@]2(C)[C@@]23O[C@@H]2C[C@@]2(C)[C@@H](CC[C@@]24CCC(=O)O4)[C@H]13 | -3.42% | 
54 | CO/N=C1\CN(c2nc3c(cc2F)c(=O)c(C(=O)O)cn3C2CC2)CC1CN (stereo not drawn) | 1.11% | 
55 | C=CC(=O)NCOCC(C)C | 21% | 
56 | CC(CCO)CCc1ccccc1 (stereo not drawn) | 9.36% | 
57 | COc1ccc(CCC(=O)c2c(O)cc(O[C@@H]3O[C@H](CO)[C@@H](O)[C@H](O)[C@H]3O[C@@H]3O[C@@H](C)[C@H](O)[C@@H](O)[C@H]3O)cc2O)cc1O | -3.05% | 
58 | COc1ccc(C(=O)c2cccc(O)c2)c(OC)c1 | 1.45% | 
59 | N#C/C(=C1/SC[C@@H](c2ccc(Cl)cc2Cl)S1)n1ccnc1 | 3.35% | 
60 | Cc1cc(O)c2c(O)c3c(O)cccc3cc2c1 | 3.4% | 
61 | CCC(C)(C)C1CCC(O)CC1 (stereo not drawn) | 10.5% | 
62 | Cc1ccccc1N1C(=O)c2cc(S(N)(=O)=O)c(Cl)cc2NC1C (stereo not drawn) | -16% | 
63 | C/C=C(\C)C(=O)OCCC(C)CCC=C(C)C (stereo not drawn) | -17.4% | 
64 | O=C(O)c1cccc(O)c1 | 9.12% [at 81.1 µM] | 
65 | COc1cc2c(N3CCN(C(=O)Nc4ccc(OC(C)C)cc4)CC3)ncnc2cc1OCCCN1CCCCC1 | -22.2% | 
66 | CCCCCC=CCC=CCCCCCCCC(=O)OCC | -23.9% | 
67 | C[N+](C)(C)CCOC(N)=O | 17.3% | 
68 | CCCCC(=O)O[C@]1(C(=O)CO)CC[C@H]2[C@@H]3CCC4=CC(=O)CC[C@]4(C)[C@H]3[C@@H](O)C[C@@]21C | -3.96% | 
